# High-throughput results (PubChem BioAssay)
# The list is not random: actives were taken first. Their share in the collection is about 7.9%.
# Lassa entry inh = inhibitors of Lassa virus binding or cell entry; Lassa virus pseudotype entry inhibition, cell reporter; Potency, µM (series often up to 37.9 µM), usual class: inhibitors; hit rate 1.2% among 300,000; calls by dose curve; tested in HEK293 cells; further: nearly all actives have a fitted effect of over 50% in size
# MARV entry inh = Marburg virus entry inhibition; Potency, µM (doses to about 37.8 µM), hits mostly inhibitors; Marburg virus pseudotyped entry inhibition, cell reporter; hit rate 1.8% among 300,000; AID 540276; calls by dose curve; tested in HEK293 cells
# HCV inhibitor = blocks hepatitis C virus | AID 651820 | hit rate 3.4% among 340,000 | Potency, µM (highest dose often 41.8 µM), hits mostly inhibitors | Huh7.5.1 HCVcc-Cre infection, luciferase reporter, 44 h; active means well fitted inhibition curve with a large enough effect; inconclusive means small, poorly fitted or top-dose-only effect, or another doubt; inactive means no such curve, though single readings can be large or run the other way
#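 Cells seeded at 1,000/well and cultured 4 h, then compounds added followed by HCVcc-Cre virus (~0.5 moi). After 44 h further culture, luciferase substrate was added, plates held 15 min at room temperature, and luminescence read for 15 sec.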
# HCMV antiviral = blocks human cytomegalovirus replication | activity change, negative = inhibition, % at 57.5 µM | HFF cells, HCMV-luciferase reporter, 72 h; hits give low values | hit rate 4.5% among 410,000; in the data active means activity change below about -60%; inconclusive means no clear call, values can overlap the other calls; inactive means above about -39%
#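 Two-dose cell screen: HFF monolayers treated with compounds and infected with luciferase-expressing HCMV at 1 PFU/cell, 72 h at 37C, then lysed for luciferase measurement.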
# FMDV inh = foot and mouth disease virus antiviral activity | FMDV antiviral cell-based qHTS | hit rate 1.2% among 410,000 | Potency, µM (doses to about 57.9 µM), usual class: inhibitors; calls by dose curve; tested in HEK293T cells; further: read-out not given here; nearly all actives have a fitted effect of over 45% in size
# A number is an active result; – = inactive; ? = inconclusive; · = no result given.
SMILES,Lassa entry inh,MARV entry inh,HCV inhibitor,HCMV antiviral,FMDV inh
CCOC(=O)c1ccc(NC(=O)c2cccc3c(=O)c4c([nH]c23)CCCC4)cc1,?,?,·,–,–
CCc1ccc(Nc2cc(C(=O)NCCCN3CCOCC3)c3ccccc3n2)cc1,·,·,?,?,–
CC(=O)c1cc2c(cc1N/C(=N/S(=O)(=O)c1ccc(Cl)cc1)c1ccc(F)cc1)OCO2,–,·,·,–,–
COc1ccc(NC(=O)CN(C)C(=O)c2cn(-c3ccccc3)nc2-c2ccc(F)cc2)cc1,·,·,11µM,–,–
COc1ccccc1S(=O)(=O)Cc1ccc(C(=O)N2CCN(c3cccc(Cl)c3)CC2)o1,?,–,12.6µM,-66.9,17.8µM
CN(C(=O)c1ccccc1OCc1ccc(F)cc1)c1c(N)n(Cc2ccccc2)c(=O)[nH]c1=O,–,–,–,–,–
Cc1cccc(C)c1NS(=O)(=O)c1ccc(NC(=O)c2ccc(Cl)c([N+](=O)[O-])c2)cc1,–,–,7.1µM,-66,–
O=C(C/C=N\OCc1ccc([N+](=O)[O-])cc1)Nc1ccc(Br)cc1,–,–,–,-65.5,–
O=C(NCCN1CCC(n2c(=O)[nH]c3ccccc32)CC1)c1ccc(F)cc1F,·,·,·,–,–
COCCCn1c(SCCc2ccccc2)nc2cc(OC)c(OC)cc2c1=N,·,·,13µM,–,?
O=C(CSc1nnc2scc(-c3ccccc3)n12)Nc1nsc(-c2ccc(Cl)cc2)n1,–,?,–,-72.8,?
CC(C)(C)OC(=O)NCCCCCNC(=O)c1nc[nH]c1C(=O)NCc1ccc(CNC(=O)OC(C)(C)C)cc1,·,·,8.91µM,-94.9,15.8µM
CCN1C(=O)c2ccccc2S(=O)c2ccc(C(=O)NCc3ccc(C(F)(F)F)cc3)cc21 (stereo unspecified),·,·,·,–,·
N#CC1CN(C(c2ccccc2)c2ccccc2)C1,–,–,–,?,–
CCOc1ccc(NC(=O)CSc2nc3c(oc4ccccc43)c(=O)n2-c2cc(C)cc(C)c2)cc1,·,?,·,–,–
CCOC(=O)C1(CCOc2ccccc2)CCN(Cc2cccn2-c2ncccn2)CC1,?,8.9µM,–,–,–
Cc1cccc(Oc2nc(-c3ccccn3)nc3ccccc23)c1,–,?,?,-72.3,–
CCOc1ccc(C(=O)N2CCN(Cc3ccccc3)CC2)cc1,–,–,–,–,·
CCOC(=O)N1CCN(Cc2cc(=O)oc3ccc4ccccc4c23)CC1,–,–,–,–,20µM
CCOc1ccc(CCNC(=O)c2[nH]c3cc(OC)ccc3c2Sc2ccccc2)cc1OCC,–,?,·,–,–
O=S(=O)(c1ccc(F)cc1)N1CCN(CC2CC3C=CC2C3)CC1 (stereo unspecified),–,–,–,–,?
Cc1cc(C(=O)Nc2ccc(N3CCCC3)c(Cl)c2)ccc1[N+](=O)[O-],–,?,?,–,–
O=C(O)c1cccnc1Nc1ccc(Cl)cc1,?,?,–,-72.4,–
COc1cc(C2C(C#N)=C(N)Oc3c2ccc2ccccc32)ccc1OCC(=O)Nc1ccccc1C (stereo unspecified),–,?,8.91µM,–,–
CNc1oc(-c2ccc(C)cc2)nc1P(=O)(c1ccccc1)c1ccccc1,21µM,?,?,–,–
SMILES,Lassa entry inh,MARV entry inh,HCV inhibitor,HCMV antiviral,FMDV inh
O=C(CN1CCCCC1)Nc1ccc(C(F)(F)F)cc1Cl,–,?,–,-70,–
O=[N+]([O-])c1ccc(S(=O)(=O)N2CCN=C2SCc2ccc(F)cc2)cc1,·,·,–,–,–
CC(=NNc1ccc2ccccc2n1)c1ccccc1O,3.2µM,?,?,-61,?
COc1ccc(NC(=O)c2nc[nH]c2C(=O)N2CCN(c3ccccc3)CC2)cc1,·,·,–,-72,–
COc1cc(-c2ccc(Nc3ccccc3C(=O)O)c(OC)c2)ccc1Nc1ccccc1C(=O)O,?,?,–,-67.7,–
Cc1cc(C(=O)CSCCCn2c(=O)[nH]c3ccccc32)c(C)n1C,–,?,?,–,–
CCCc1cc(=O)[nH]c(SCC(=O)c2cc(C)n(-c3c(C)n(C)n(-c4ccccc4)c3=O)c2C)n1,–,–,–,–,–
O=C(COc1ccccc1F)Nc1ccc2nc(SCC(=O)N3CCc4ccccc43)sc2c1,–,–,·,–,–
CCOC(=O)C1(CCCc2ccccc2)CCN(Cc2nccn2CC)CC1,?,?,10µM,?,?
